In PubChem BioAssay (NCATS) one finds Potency and activity, negative = inhibition data, which are given here for 12 molecules.

Assay [1] can be described thus: qHTS profiling for inhibitors of Plasmodium falciparum proliferation (AID 504749).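 For activity, negative = inhibition: 0% = DMSO vehicle and full inhibition = artemisinin control.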 For all read-outs here: nearly all actives have a fitted effect of over 60% in size. The settings on record: P. falciparum in erythrocytes, SYBR Green DNA, 72 h; for activity, negative = inhibition: at 28.7 µM (top of the series). In short, it runs like this:
(§1)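 Fluorescence of SYBR Green-bound parasite DNA, read at 485/535 nm, served as the growth measure. Infected erythrocytes were cultured with compound 72 h; artemisinin (0.29 uM) and DMSO wells defined the normalization range.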

Another assay relates to 7G8. The assay is described as above. The settings on record: P. falciparum in erythrocytes, SYBR Green DNA, 72 h; series mostly up to 28.7 µM. In short, it runs like this:
as §1

Another assay relates to AA1029. The assay is described as above. As to conditions: P. falciparum in erythrocytes, SYBR Green DNA, 72 h; series mostly up to 28.7 µM. The method in brief:
as §1

A further assay deals with AS120. Described as above. The settings on record: P. falciparum in erythrocytes, SYBR Green DNA, 72 h; series mostly up to 28.7 µM. The method in brief: as §1
The next assay deals with ATS189. Described as above. As to conditions: P. falciparum in erythrocytes, SYBR Green DNA, 72 h; series mostly up to 28.7 µM. The method in brief: as §1
A further assay has as its system ATS95. The description is as above. As to conditions: P. falciparum in erythrocytes, SYBR Green DNA, 72 h; series mostly up to 28.7 µM. In short, it runs like this: as §1
Another assay has as its system 3D7. The description is as above. The settings on record: P. falciparum in erythrocytes, SYBR Green DNA, 72 h; series mostly up to 28.7 µM. In short, it runs like this: as §1
For a further assay, the system named is C2A. The description is as above. The settings on record: P. falciparum in erythrocytes, SYBR Green DNA, 72 h; series mostly up to 28.7 µM. The method in brief:
as §1

Several values for one entry are separate records, joined by “and”; a condition that tells them apart may be missing. Equal values may be shown once. Records with an inconclusive call do not appear. A number with no mark means an inactive call. Activity calls are given as the source filed them. Calls come from the whole dose curve; as a rule, active = well fitted inhibition curve with a large enough effect; inconclusive = small, poorly fitted or top-dose-only effect; inactive = flat fitted curve, though single readings scatter.
Potency is the fitted concentration of half-maximal effect.

For `O=C(CCN1CCN(CCO)CC1)N1c2ccccc2Sc2ccc(C(F)(F)F)cc21`, the Potency in assay [1] (parasite line A) was 14.1 µM (active); in the assay on 7G8 it was 7.94 µM (active); in the assay on AS120, 14.1 µM (active); in the assay with ATS189, 11.2 µM (active). Further, the Potency result with AA1029 and in the assay on ATS95 was “inactive” throughout.
For the molecule `COC(=O)C1=C(C)NC(C)=C(C(=O)OCC(C)C)C1c1ccccc1[N+](=O)[O-]` (stereo not drawn), the Potency in assay [1] (parasite line A) is 11.2 µM (active); in assay [1] (parasite line B), 10 µM (active); in the assay on 7G8, 3.16 µM (active); with AS120 it was 10 µM (active).
As for `C=C(Nc1ccc(OCC)cc1)Nc1ccc(OCC)cc1`, the activity, negative = inhibition is 1.26% and 13.3% in assay [1] (parasite line A); -29.4% and 7.39% in assay [1] (parasite line B). In addition, the Potency entry with 3D7, with 7G8, in the assay with AA1029, with AS120, in the assay with ATS189 and in the assay on ATS95 was “inactive” in each case. The Potency entry in the assay with C2A was “inactive”.
Turning to `CCC1C(=O)OCC1Cc1cncn1C` (stereo not drawn), the results for the activity, negative = inhibition in assay [1] (parasite line A) and in assay [1] (parasite line B) were -3.99% and -7.08%, respectively. Further, the Potency result with 3D7, with 7G8, in the assay with AA1029, with AS120, in the assay on ATS189 and in the assay with ATS95 was “inactive” in each case. For the same molecule, the Potency entry in the assay on C2A is “inactive”.
Regarding `CC(N)C(=O)OC(C)(C)Cc1ccc(Cl)cc1` (stereo not drawn), the activity, negative = inhibition in assay [1] (parasite line A) is 3.68%; in assay [1] (parasite line B), 0.818%. For the same molecule, the Potency entry with 3D7 and with C2A was “inactive” throughout. Also, the Potency in the assay on 7G8 is 10 µM (active).
As to `CCCC(=O)OC[C@@H](OC(=O)CCC)[C@@H](OC(=O)CCC)[C@H](Cn1c2nc(=O)[nH]c(=O)c-2nc2cc(C)c(C)cc21)OC(=O)CCC`, the activity, negative = inhibition in assay [1] (parasite line A) is -28.7%. The Potency result with ATS189 was “inactive”.
As to `O=c1[nH]c2ccccc2n1CCCN1CCN(C(c2ccccc2)c2ccccc2)CC1`, in assay [1] (parasite line A), the activity, negative = inhibition was -13.9%. For the same molecule, the Potency in the assay on 7G8 was 7.08 µM (active). Besides, the Potency entry in the assay with C2A was “inactive”.
As for `CN1[C@@H](CC(=O)c2ccccc2)CCC[C@H]1C[C@H](O)c1ccccc1`, the activity, negative = inhibition in assay [1] (parasite line A) was -28.5%. The Potency in assay [1] (parasite line B) is 12.6 µM (active); in the assay with 7G8 it was 8.91 µM (active); in the assay with AA1029 it was 11.2 µM (active); in the assay on AS120 it was 12.6 µM (active). Besides, the Potency entry in the assay with 3D7 and with C2A was “inactive” in each case.
`CCCCC[C@H](O)/C=C/[C@@H]1[C@@H](C/C=C\CCCC(=O)O)[C@@H](O)C[C@H]1O`: the activity, negative = inhibition in assay [1] (parasite line A) was 7.31%; in assay [1] (parasite line B), 11%. The Potency result in the assay with 3D7, in the assay with AA1029, in the assay with AS120, with ATS189, in the assay with ATS95 and with C2A was “inactive” in each case.
With `c1ccc2sc(SN3CCOCC3)nc2c1`, the activity, negative = inhibition in assay [1] (parasite line A) is -12.8%. Moreover, the Potency result in the assay with 3D7, in the assay on AA1029, in the assay on ATS189, in the assay on ATS95 and with C2A was “inactive” in each case. The Potency in the assay with 7G8 was 11.2 µM (active).
`CCCCCC[C@@H](O)C/C=C\CCCCCCCC(=O)O`: the activity, negative = inhibition was -10.4% in assay [1] (parasite line A) and -8.48% in assay [1] (parasite line B). For the same molecule, the Potency entry in the assay on 3D7, in the assay on 7G8, in the assay on AA1029, in the assay with AS120, with ATS189 and in the assay on ATS95 was “inactive” in each case. For the same molecule, the Potency result in the assay on C2A was “inactive”.
With `COc1ccc(-c2cc(=S)ss2)cc1`, the activity, negative = inhibition was -10.3% in assay [1] (parasite line A) and -12.9% in assay [1] (parasite line B). For the same molecule, the Potency entry in the assay with 3D7, with AA1029, in the assay on AS120, with ATS189, with ATS95 and with C2A was “inactive” in each case. The Potency in the assay on 7G8 was 12.6 µM (active).
